Legend:
Experiment in all cases: PBM binding z-score (relative to random genomic background probes); higher = stronger binding; sequences stand for … in GC…GCGATTGACAGCGTAGAATGAAGG
[1] = tested on: FXR:RXRa (NR concentration 270 nM, RXRa partner concentration 90 nM)
Summary of the method: (§1)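 Binding buffer was PBS pH 7.4 with 2% milk, 0.02% Triton X-100, 1 mM DTT, 0.2 mg/mL BSA and 0.4 mg/ml salmon testes DNA. In it, ligand-free nuclear receptor dimers were incubated 1 h on custom Agilent 4×180K protein-binding microarrays carrying double-stranded probes. Antibodies against each partner (one per run) detected binding, and z-scores were calculated against random background probes after regression normalization of scanned fluorescence.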

[2] = tested on: LXRa:RXRa (NR concentration 270 nM, RXRa partner concentration 90 nM)
Summary of the method: as §1

[3] = tested on: LXRa homodimer (NR concentration 270 nM)
Summary of the method: as §1

[4] = tested on: LXRb:RXRa (NR concentration 270 nM, RXRa partner concentration 90 nM)
Summary of the method: as §1

[5] = tested on: LXRb homodimer (NR concentration 270 nM)
Summary of the method: as §1

[6] = tested on: PPARa:RXRa (NR concentration 270 nM, RXRa partner concentration 90 nM)
Summary of the method: as §1

[7] = tested on: PPARg:RXRa (NR concentration 180 nM, RXRa partner concentration 90 nM)
Summary of the method: as §1

[8] = tested on: PPARg:RXRa 270nM:90nM, anti-RXR (NR concentration 270 nM, RXRa partner concentration 90 nM)
Summary of the method: as §1

[9] = tested on: PPARg:RXRa 30nM:10nM, anti-RXR (NR concentration 30 nM, RXRa partner concentration 10 nM)
Summary of the method: as §1

[10] = tested on: PPARg:RXRa 90nM:30nM, anti-RXR (NR concentration 90 nM, RXRa partner concentration 30 nM)
Summary of the method: as §1

[11] = tested on: PPARg:RXRa DBDmut IVT, anti-RXR (DBD mutation: RXRa K156A/R161A, NR concentration 270 nM, RXRa partner concentration 90 nM)
Summary of the method: as §1

[12] = tested on: PPARg:RXRa IVT, anti-PPARg (NR concentration 270 nM, RXRa partner concentration 90 nM)
Summary of the method: as §1

[13] = tested on: PPARg DBDmut:RXRa IVT, anti-PPARg (DBD mutation: PPARg1 K132A/R137A, NR concentration 270 nM, RXRa partner concentration 90 nM)
Summary of the method: as §1

[14] = tested on: PPARg DBDmut IVT, anti-PPARg (DBD mutation: PPARg1 K132A/R137A, NR concentration 270 nM)
Summary of the method: as §1

[15] = tested on: PPARg homodimer (NR concentration 180 nM)
Summary of the method: as §1

[16] = tested on: PXR:RXRa (NR concentration 270 nM, RXRa partner concentration 90 nM)
Summary of the method: as §1

[17] = tested on: PXR homodimer (NR concentration 270 nM)
Summary of the method: as §1

[18] = tested on: RARa:RXR (NR concentration 270 nM, RXRa partner concentration 90 nM)
Summary of the method: as §1

[19] = tested on: RARa homodimer (NR concentration 270 nM)
Summary of the method: as §1

[20] = tested on: RARb:RXRa (NR concentration 270 nM, RXRa partner concentration 90 nM)
Summary of the method: as §1

Sequence | PBM binding z-score [1] | PBM binding z-score [2] | PBM binding z-score [3] | PBM binding z-score [4] | PBM binding z-score [5] | PBM binding z-score [6] | PBM binding z-score [7] | PBM binding z-score [8] | PBM binding z-score [9] | PBM binding z-score [10] | PBM binding z-score [11] | PBM binding z-score [12] | PBM binding z-score [13] | PBM binding z-score [14] | PBM binding z-score [15] | PBM binding z-score [16] | PBM binding z-score [17] | PBM binding z-score [18] | PBM binding z-score [19] | PBM binding z-score [20]
CTCGAAAGGTCGTGCTCAGGTGTGTATACCAAAC | 5.43 | 3.78 | 0.295 | 3.62 | 0.401 | 4.72 | 2.43 | 3.56 | 1.06 | 2.46 | 0.974 | 2.05 | 0.571 | -0.156 | 3.36 | 3.32 | 0.146 | 4.07 | -0.478 | 3.99
ATTATTAGTTGAGACGAGGGCAACCGATAGGTTG | 1.13 | 0.675 | 1.08 | 0.406 | 0.941 | 0.603 | 0.713 | 0.504 | 0.68 | 0.781 | 0.469 | 1.43 | 1.76 | 1.3 | 1.77 | 1.72 | 1.69 | 1.4 | 2.49 | 1.48
TGTCAAAGTTCCAAGGTAACGTAAGTATCCACAC | 0.32 | 0.139 | -0.0669 | 0.284 | 0.0682 | 0.321 | 0.758 | 1.18 | 0.448 | 1.04 | -0.29 | 1.18 | 0.991 | 0.288 | 0.137 | 0.082 | 0.35 | 0.56 | 0.373 | 0.659
GGACCGAGGGCAAGTTGATAGCAGAGTTTGATGG | 0.721 | 0.322 | -0.497 | 0.0428 | -0.812 | 0.868 | 0.401 | 0.00699 | -0.601 | -0.0881 | 0.956 | 0.614 | -1.14 | -1.16 | 0.433 | 0.556 | 0.539 | 0.315 | -0.39 | 2.6
CCTTACGGGTCACTGACAGGTTATAGCATTTGGA | 5.52 | 4.15 | 0.472 | 3.5 | 0.111 | 5.06 | 4.48 | 4.67 | 1.53 | 3.39 | 3.49 | 3.75 | 0.989 | 0.078 | 3.59 | 3.81 | -0.141 | 4.92 | 1.13 | 4.02
TCATATGGGTAAAGGTGAAAGTCGAACGATATGA | 0.574 | 1.13 | -0.287 | 1.09 | -0.607 | 3.53 | 5.17 | 5.52 | 4.64 | 5.69 | 3.36 | 3.75 | 1.24 | 0.532 | 0.852 | 0.764 | -0.418 | 1.66 | 0.221 | 1.79
CCTACTGGGCCAAGGTCATTTATCAGTCAAAGCA | 3 | 3 | 1.94 | 3.53 | 0.242 | 3.92 | 4.1 | 4.33 | 1.69 | 3.57 | 3.45 | 4.56 | -0.913 | -0.873 | 1.83 | 3.22 | 1.73 | 3.28 | 0.0192 | 3.15
TCTTGTAGATCAGCAGGTTAAGACAGCTGGCCAA | 0.409 | 0.423 | -0.459 | 0.114 | -0.579 | 0.79 | -0.112 | 1.46 | 2.57 | 2.02 | 1.91 | 0.417 | 0.269 | 0.156 | 0.137 | 0.129 | -0.0251 | 0.309 | 0.389 | 0.0665
GCTGCTAGGTCGGGTTGGTCAGCTAACGGGTACG | -0.105 | -0.0902 | -0.312 | -0.21 | -0.573 | -0.124 | -0.576 | -0.344 | -0.825 | -0.553 | 0.38 | 0.339 | -1.51 | -0.0499 | -0.349 | -0.0179 | -0.16 | -0.157 | -1.16 | 1.16
CCTACTGGGCCATCAGGTCACTGATATCAACGTT | 1.21 | 0.856 | 0.277 | 1.45 | -0.523 | 2.54 | 3.22 | 3.98 | 1.37 | 3.37 | 4.97 | 5.45 | -0.0281 | -0.141 | 0.904 | 1.44 | 0.0492 | 1.94 | -0.142 | 2.33
CAAACTAGGTCACAGAGCTCAAAGTCCGTGCGTA | 4.29 | 3.18 | 0.278 | 2.01 | 0.231 | 5.45 | 8.88 | 7.47 | 5.2 | 7.26 | 8.61 | 8.86 | 3.69 | 1.2 | 1.74 | 1.81 | -0.0569 | 2.68 | 0.446 | 4.13
ATCTCCAGGTAAAGTTCAGTGAAAGATCGATAGA | 1.54 | 2.1 | 1.98 | 1.55 | 1.25 | 2.02 | 1.2 | 2.62 | 1 | 1.91 | 0.492 | 0.889 | 1.11 | 0.586 | 1.7 | 2.32 | 2.13 | 1.81 | 1.45 | 2.78
GCTTGTAGATGAAGGTTAAGAAAGACTAAGCTAA | -0.515 | 0.357 | -0.563 | -0.0135 | -0.789 | 0.816 | 0.15 | 0.943 | -0.144 | 0.254 | 0.000874 | 0.405 | 0.135 | -0.0594 | -0.126 | 0.0589 | -0.403 | 0.444 | -0.213 | 0.535
ATATGTAGGTTAGATCCGGGTCATTCAGGCTATG | 1.55 | 2.3 | 0.843 | 1.99 | 0.185 | 3.74 | 4.17 | 3.71 | 1.53 | 2.86 | 6.3 | 6.32 | 1.34 | 0.983 | 1.65 | 3.1 | 1.25 | 3.08 | 1.01 | 2.03

— the supplement of paper PMC6555819
